# Results: PubChem BioAssay AID738 (SRMLSC, 2007)
# The whole screen tested about 98,000 compounds, of which about 4,900 (5%) were called active. Cut-off read from the data, not from the text of the source: active = inhibition above about 30%; inactive = the rest. The sample as a whole holds a higher share of actives than the screen did.
# Experiment: growth inhibition of yeast control strain, primary screen, counter-screen for post-Golgi transport modulator project (AID 738)
# Details: efflux-deficient yeast background strain, growth absorbance A615, 16 h; at 10 µM; hits give high values
row,Compound,inhibition
1,O=[N+]([O-])c1ccc(C2C3C(c4ccccc4)=NC4(CCCCC4)N32)cc1 (stereo not given),18% (inactive)
2,CCOc1ccc(CN(CCCl)CCCl)cc1C(=O)OC,22.7% (inactive)
3,CCC(=NCc1ccco1)c1c(O)n(Cc2ccccc2)c(=O)[nH]c1=O,15.9% (inactive)
4,CCOP(=S)(OCC)SCOC(=O)NCC(=O)OC,4.53% (inactive)
5,CC(=O)c1c(O)n(C2CCCCCC2)c(=O)[nH]c1=O,19.8% (inactive)
6,N#Cc1ccc(Cn2cc(C(=O)c3ccco3)c3ccccc32)cc1,38.7% (active)
7,O=C(CN1CCCCC1)Nc1ccc(Br)cc1C(=O)c1ccccc1Cl,29.2% (inactive)
8,CC(=O)c1ccc(OC(NC(=O)Cc2ccccc2)C(Cl)(Cl)Cl)cc1 (stereo not given),4.53% (inactive)
9,O=C(c1cc2nc(-c3ccccc3)cc(-c3ccccc3)n2n1)N1CCC2(CC1)OCCO2,29.5% (inactive)
10,CCOC(=O)C1SC2(C(F)(F)C(F)F)CC1(O)c1c(c(OC)c3occc3c1OC)O2 (stereo not given),33.6% (active)
11,Cc1ccc(Cn2c(C)c3cnn(CC(=O)N4CCC5(CC4)OCCO5)c(=O)c3c2C)cc1,-1.49% (inactive)
12,CC(=O)Nc1ccccc1C(=O)OCC(=O)c1cccc2ccccc12,0.9% (inactive)
13,CCNc1nc2[nH]c(=O)c3c(c2s1)OC(N)=C(C#N)C3c1cccs1 (stereo not given),5.65% (inactive)
14,COc1ccccc1-n1c(O)c(C=NC2CC2)c(=O)[nH]c1=O,6.8% (inactive)
15,COc1ccc(C(=O)C2CN(C)CC2C(=O)c2ccc(OC)cc2)cc1 (stereo not given),20.5% (inactive)
16,CCCCCCN=C(CC)c1c(O)n(CCCC)c(=O)[nH]c1=O,36.3% (active)
17,Cc1ccc(N(C)C(=O)Oc2cccc3ccc(C)nc23)cc1,5.47% (inactive)
18,CN1CCC(N(C)Cc2cccnc2)CC1,7.07% (inactive)
19,Cn1c(O)c(C=NCCCC(=O)O)c(=O)n(C)c1=O,2.29% (inactive)
20,COc1cc(Cn2c(N)c(C(=O)NCc3ccco3)c3nc4ccccc4nc32)cc(OC)c1OC,7.01% (inactive)
21,CCCCn1c(O)c(C(CC)=NCc2ccco2)c(=O)[nH]c1=O,16.6% (inactive)
22,COc1ccc(CCn2c(O)c(C=NCCCn3ccnc3)c(=O)[nH]c2=O)cc1OC,2.05% (inactive)
23,Cc1nc2ccccn2c1P(=S)(N1CCCCC1)N1CCCCC1,49.1% (active)
24,CCC(=NCCCO)c1c(O)n(-c2ccc(OC)cc2)c(=O)[nH]c1=O,3.64% (inactive)
25,COc1ccc(C(=O)CC2C(=O)N(C)C(=O)N(C)C2=O)cc1,6.25% (inactive)
26,CC(C)(C)c1ccc(CN2C(=O)CN=C(c3ccccc3)c3ccccc32)cc1,33.8% (active)
27,CCC(=NCCc1ccccc1)c1c(O)n(C2CCCCC2)c(=O)[nH]c1=O,70.8% (active)
28,O=c1c2ccccc2nc(-c2ccc(Cl)cc2Cl)n1-c1ccncc1,9.41% (inactive)
29,CC[N+](CC)(CC)CCCCCCCCCC[N+](CC)(CC)CC,-4.82% (inactive)
30,OC(CNC1CCCCC1)c1ccccc1 (stereo not given),5.79% (inactive)
